From PubChem BioAssay (Tox21)
Values without a mark were called inactive. The source made the active and inactive calls. Calls come from the whole dose curve; as a rule, active = well fitted curve in the direction sought with a large enough effect in the repeat runs; inconclusive = weak or mixed curves; inactive = flat fitted curve, though single readings scatter. Positions of bridges follow the written chain, without caps; N, C: chain ends. Non-standard residues stand in square brackets, D forms with d. Residues, ends and D or L forms follow the SMILES beside them. ξ: configuration not given here. *: point of attachment. d(aThr) = C[C@@H](O)[C@@H](N)C(=O)O; ξThr(3R) = C[C@@H](O)C(N)C(=O)O; X3 = CC[C@@H](C)CCCCC(=O)*; dDab = NCC[C@@H](N)C(=O)O

Assay: qHTS assay to test for compound auto fluorescence at 460 nm (blue) in HepG2 cell free culture (AID 720685)
Conditions: Cell-free culture medium, blue autofluorescence 405/460 nm; series mostly up to 46 µM; fluorescence, % of fluorescent control: at the top concentration
Text: U.S. Tox21 Program National Center for Advancing Translational Sciences [NCATS] NIH Chemical Genomics Center [NCGC] U.S. Environmental Protection Agency [EPA] National Institutes of Environmental Health Sciences [NIEHS] National Toxicology Program [NTP] U.S. Food and Drug Administration [FDA] Tox21 Assay Overview: Compound auto fluorescence often interferes with screening of the compound library against various biological targets and signaling pathways. Some of these compounds may have fluorophoric properties. Such properties may interfere with the assay outputs resulting in false positives and/or negatives. To decrease such complications and ensure the compound activities are relevant in terms of biological response, the Tox21 10K compound library was screened for auto fluorescence. From the fluorophores used as reporter signals in our screening assays, the auto fluorescence equivalencies of compounds against three fluorophores have been evaluated: Triamterene, Fluorescein and Rose Bengal sodium for blue, green and red fluorescence, respectively. The fluorescence intensities were measured using Excitation/Emission wavelengths at 405/460nm, 485/535nm and 540/590nm for blue, green and red labels, respectively. This assay includes the blue fluorescence data.
Tox21 Assay Protocol Summary: 5 uL of culture medium (MEM containing 10% FBS) per well was dispensed into black wall/clear bottom 1536-well plates using a Multidrop Combi Dispenser (ThermoFisher Scientific, Waltham, MA). After 23 nL compound or DMSO vehicle was transferred into assay plate by a pintool work station (Kalypsys, San Diego, CA), fluorescence intensities in the assay plates were measured by an Envision (PerkinElmer, Shelton, CT) plate reader using three labels for measuring blue, green and red fluorescence at […] 460, 535 and 590nm respectively.
% is set by controls: 0 for no effect and ±100 for the full control effect.

Row | Compound | fluorescence, % of fluorescent control | outcome
1 | CCC(=O)O[C@H]1CC[C@H]2[C@@H]3CCc4cc(O)ccc4[C@H]3CC[C@]12C | 0.14% | –
2 | CCCC(=O)N1CCCN(c2nc(N)c3cc(OC)c(OC)cc3n2)CC1 | 0.0113% | –
3 | O=C(NNCS(=O)(=O)O)c1ccncc1 | 0.0113% | –
4 | CC(C)(C)C1(O)CCN2CC3c4ccccc4CCc4cccc(c43)C2C1 (stereo not given) | 0.0459% | –
5 | COc1ccc(C(=O)Nc2ccccc2CCC2CCCCN2C)cc1 (stereo not given) | -0.0113% | –
6 | CC1(C)S[C@@H]2[C@H](NC(=O)C(C(=O)O)c3ccsc3)C(=O)N2[C@H]1C(=O)O (stereo not given in full) | 0.188% | –
7 | CC(C)(C)NCC(O)CSc1nc(-c2ccc(C(N)=O)s2)cs1 (stereo not given) | -0.0492% | –
8 | C=C(NC(=O)C(=C)NC(=O)c1csc(C2=N[C@@H]3c4csc(n4)[C@H]4NC(=O)c5csc(n5)[C@H]([C@](C)(O)[C@@H](C)O)NC(=O)[C@H]5CSC(=N5)C(=CC)NC(=O)C([C@@H](C)O)NC(=O)c5csc(n5)[C@]3(CC2)NC(=O)[C@H](C)NC(=O)C(=C)NC(=O)[C@H](C)NC(=O)C([C@@H](C)CC)NC2C=Cc3c([C@H](C)O)cc(nc3C2O)C(=O)O[C@@H]4C)n1)C(N)=O (stereo not given in full) | 0.221% [at 18.6 µM] | –
9 | COc1ccc(C(=O)CCC(=O)O)c2ccccc12 | 0.0042% | –
10 | Cc1ncc(C[n+]2csc(CCOP(=O)(O)OP(=O)(O)O)c2C)c(N)n1 | -0.0072% | –
11 | CN(C)c1ccc(C(=C2C=CC(=[N+](C)C)C=C2)c2c(O)c(S(=O)(=O)[O-])cc3cc(S(=O)(=O)O)ccc23)cc1 | -0.0127% | –
12 | Cc1cccc(C)c1Nc1ncccc1C(=O)O | 0.203% | –
13 | CCC(=O)OCC(=O)[C@@]1(OC(=O)CC)[C@H](C)C[C@H]2[C@@H]3CCC4=CC(=O)C=C[C@]4(C)[C@@]3(F)[C@@H](O)C[C@@]21C | 0.141% | –
14 | CN1c2c(nc(N)[nH]c2=O)NCC1CNc1ccc(C(=O)NC(CCC(=O)O)C(=O)O)cc1 (stereo not given) | 0.867% | –
15 | C[C@]12CC[C@@H]3c4ccc(OS(=O)(=O)O)cc4CC[C@H]3[C@@H]1CCC2=O | 0.263% | –
16 | CC[C@@H](C)CCCCC(=O)N[C@H](CCN)C(=O)N[C@@H](C(=O)N[C@H](CCN)C(=O)N[C@@H]1CCNC(=O)C([C@@H](C)O)NC(=O)[C@@H](CCN)NC(=O)[C@@H](CCN)NC(=O)[C@@H](CC(C)C)NC(=O)[C@@H](Cc2ccccc2)NC(=O)[C@@H](CCN)NC1=O)[C@@H](C)O (stereo partly drawn) (X3-[dDab][d(aThr)][dDab][dDab][dDab][dF][dL][dDab][dDab][ξThr(3R)]; lactam 4-C) | -0.0648% | –
17 | CCCOc1cc(N)ccc1C(=O)OCCN(CC)CC | -0.0502% [at 18.6 µM] | –
18 | CCC(=O)Oc1ccc2c(c1)CC[C@@H]1[C@@H]2CC[C@]2(C)[C@@H](OC(=O)CC)CC[C@@H]12 | -0.02% | –
19 | CCC(C)[C@H]1O[C@]2(C=C[C@@H]1C)C[C@@H]1C[C@@H](C/C=C(\C)[C@@H](O[C@H]3C[C@H](OC)[C@@H](O[C@H]4C[C@H](OC)[C@H](NC(C)=O)[C@H](C)O4)[C@H](C)O3)[C@@H](C)/C=C/C=C3\CO[C@@H]4[C@H](O)C(C)=C[C@@H](C(=O)O1)[C@]34O)O2 (stereo not given in full) | – | inactive
20 | CCC(=O)OCC(=O)[C@@]1(OC(=O)CC)[C@@H](C)C[C@H]2[C@@H]3CCC4=CC(=O)C=C[C@]4(C)[C@@]3(F)[C@@H](O)C[C@@]21C | 0.0988% | –

Row | Compound | fluorescence, % of fluorescent control | outcome
21 | C[C@@H]1CCC2[C@@H](C)[C@@H](O)O[C@@H]3O[C@@]4(C)CC[C@@H]1[C@@]23OO4 (stereo not given in full) | -0.0309% | –
22 | CC(=O)[C@@]1(O)CC[C@H]2[C@@H]3C=C(Cl)C4=CC(=O)CC[C@]4(C)[C@H]3CC[C@@]21C | -0.0128% | –
23 | CCCCCCCCCCCCCCCCSCC(COC)COP(=O)([O-])OCC[N+](C)(C)C (stereo not given) | 0.107% | –
24 | CC(C)N1CCN(c2ccc(OC[C@H]3CO[C@](Cn4cncn4)(c4ccc(Cl)cc4Cl)O3)cc2)CC1 | -0.0277% [at 18.6 µM] | –
25 | C[C@H]1C[C@@H]2[C@H]([C@@H](O)C[C@@]3(C)[C@H]2CC[C@]3(O)C(=O)COC(=O)CCC(=O)O)[C@@]2(C)C=CC(=O)C=C12 | -0.0062% | –
26 | COC(=O)CC[C@H](N)C(=O)O | 0.0666% | –
27 | C#CCOc1ccc2c(C)cc(=O)oc2c1 | 8.83% | –
28 | CC(=O)OCC(=O)[C@@]12OC3(CCCC3)O[C@@H]1C[C@H]1[C@@H]3CCC4=CC(=O)C=C[C@]4(C)[C@@]3(F)[C@@H](O)C[C@@]12C | -0.0073% | –
29 | O=[n+]1ccn([O-])c2ccccc21 | 0.0949% | –
30 | CC(=O)OC[C@H]1O[C@@H](O[C@H]2[C@H](O)[C@@H](OC(=O)c3ccccc3C(=O)O)[C@H](O)O[C@@H]2COC(C)=O)[C@H](O)[C@@H](OC(=O)c2ccccc2C(=O)O)[C@@H]1O | -0.0897% | –
31 | Cc1ccc(S(=O)(=O)NC(=O)N[C@@H](C)Cc2ccccc2)cc1 | -0.144% | –
32 | CC(C)CN(C[C@@H](O)[C@H](Cc1ccccc1)NC(=O)O[C@H]1CO[C@H]2OCC[C@H]21)S(=O)(=O)c1ccc(N)cc1 | -0.0131% | –
33 | COc1ccc(-c2noc(CC(=O)O)c2-c2ccc(OC)cc2)cc1 | -0.105% | –
34 | O=C1O[C@H]2[C@H](O)[C@@H]1OC(O)[C@H]2O (stereo not given in full) | 0.0748% | –
35 | CCCCCCCCCCCCCCCC(=O)OC[C@@H](NC(=O)C(Cl)Cl)[C@H](O)c1ccc([N+](=O)[O-])cc1 | -0.0018% | –
36 | COc1ccc2c(c1)OC(C)(C)C(c1ccccc1)C2c1ccc(OCCN2CCCC2)cc1 (stereo not given) | 0.0042% | –
37 | CN(C)C=Nc1c(I)cc(I)c(CCC(=O)O)c1I | 0.0541% | –
38 | O=C(NNCNNC(=O)c1ccncc1)c1ccncc1 | -0.0374% | –
39 | CC[N+](C)(C)Cc1ccccc1Br | -0.0228% [at 18.6 µM] | –
40 | O=C(O)CC/C=C\CC[C@@H]1[C@@H](N2CCCCC2)[C@@H](O)C[C@@H]1OCc1ccc(-c2ccccc2)cc1 | 0.0844% | –
